# Calls of active or inactive are those of the source. Calls follow the shape of the dose curve; as a rule, active = well fitted inhibition curve with a large enough effect; inconclusive = small, poorly fitted or top-dose-only effect; inactive = flat fitted curve, though single readings scatter. Where a SMILES comes first, the peptide text is derived from it. The star is where a group is joined. AMC = Cc1cc(=O)oc2cc(N*)ccc12; Cbz = O=C(OCc1ccccc1)*
# System: Nanoluciferase (engineered Oplophorus gracilirostris luciferase)
# Experiment: Primary Nanoluciferase (NLuc) qHTS assay for identification of artifact compounds. (AID 1845222);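 also: 0% = DMSO and -100% = no enzyme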
# Conditions: NLuc-conditioned medium, Nano-Glo luminescence, 5 min; series mostly up to 54.1 µM; activity, negative = inhibition: at the top concentration
# Method in brief: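 Luminescence read-out of secreted NLuc in S16 cell conditioned medium (1:55); compounds tested with 15 min RT preincubation, then Nano-Glo substrate 1:100, 5 min. % inhibition vs no-enzyme and DMSO controls, 4-parameter Hill fit.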
row,Structure (SMILES),"activity, negative = inhibition"
1,CCC(C)C(C(=O)O)N1Cc2c(OCC=C(C)C)c(C)c(OC)c(C(=O)O)c2C1=O (configuration not stated),-0.892% [at 25.7 µM] (inactive)
2,CC(C)=C1C[C@@]2(C)C(=CC1=O)CC[C@@H](O)[C@@H]2C,2.02% (inactive)
3,CC1(C)CCC2(C(=O)O)C(O)CC3(C)C(=CCC4C5(C)CCC(OC6OC(CO)C(O)C(O)C6OC6OC(CO)C(O)C(O)C6OC6OCC(O)(CO)C6O)C(C)(C)C5CCC43C)C2C1 (configuration not stated),1.68% [at 11.6 µM] (inactive)
4,CC(C)=C1CC2[C@](C)(CC[C@@H](OC(=O)C3(C)OC3C)[C@@]2(C)O)CC1=O (some centres not stated),0% (inactive)
5,Cc1cc(=O)oc2cc(NC(=O)[C@H](CCC(=O)O)NC(=O)[C@H](CC(C)C)NC(=O)[C@H](CC(C)C)NC(=O)OCc3ccccc3)ccc12 (Cbz-Leu-Leu-Glu-{AMC}),-0.514% (inactive)
6,C=C1CCC2C(C)(C(=O)OC)CCCC2(C)C1CCC1=CCOC1=O (configuration not stated),0.523% (inactive)
7,O=C(O[C@@H]1O[C@H](CO)[C@@H](O)[C@H](O)[C@H]1O)c1ccccc1,0% (inactive)
8,CC(=O)O[C@@H]1[C@H](OC(C)=O)C[C@@]2(C)C(CC[C@@H](C)[C@]23Cc2c(O)cc4c(c2O3)CN([C@@H](CCC(=O)O)C(=O)O)C4=O)C1(C)C (some centres not stated),1.28% [at 25.7 µM] (inactive)
9,CC(C)(C)NS(=O)(=O)c1ccc(-c2ccc3[nH]nc(N)c3c2)cc1,3.05% (inactive)
10,N#Cc1cc(-c2n[nH]c(-c3ccncc3)n2)ccn1,-21.8% (inactive)
11,CC(C)=CCC[C@](C)(O[C@@H]1O[C@H](CO)[C@@H](O)[C@H](O)[C@H]1O)[C@H]1CC[C@]2(C)[C@@H]1[C@H](O)CC1[C@@]3(C)CC[C@H](O)C(C)(C)C3[C@@H](O[C@@H]3O[C@H](CO)[C@@H](O)[C@H](O)[C@H]3O[C@@H]3O[C@@H](C)[C@H](O)[C@@H](O)[C@H]3O)C[C@]12C (some centres not stated),4.23% [at 11.6 µM] (inactive)
12,CC(=O)OC1C(CO)OC(O[C@H]2[C@H](OC(=O)[C@]34CCC(C)(C)C[C@H]3C3=CCC5[C@@]6(C)CC[C@H](O[C@@H]7O[C@H](C(=O)O)[C@@H](O)[C@H](O[C@@H]8OC[C@@H](O)[C@H](O)[C@H]8O)[C@H]7O[C@@H]7O[C@H](CO)[C@H](O)[C@H](O)[C@H]7O)[C@@](C)(C=O)C6CC[C@@]5(C)[C@]3(C)C[C@H]4O)O[C@H](C)[C@H](OC3OC(C)C(OC4OCC(O)C(O)C4O)C(O)C3O)[C@@H]2O)C(O)C1O (some centres not stated),1.69% [at 11.6 µM] (inactive)
13,CC1=CC(=O)CC(C)(C)C1CO[C@@H]1O[C@H](CO)[C@@H](O)[C@H](O)[C@H]1O (some centres not stated),4.96% (inactive)
14,CC1(C)C2CC[C@@]34CC(CC[C@H]3[C@]2(C)CC[C@@H]1O[C@@H]1O[C@H](CO)[C@@H](O)[C@H](O)[C@H]1O)[C@](C)(O)C4 (some centres not stated),0% [at 25.7 µM] (inactive)
15,O=C(OCC1OC(Oc2ccc(O)cc2COC(=O)C2(O)C(O)CCC(=O)C2OC(=O)C2C=CCC2)C(OC(=O)C2C=CCC2)C(O)C1O)C1C=CCC1 (configuration not stated),-1.35% [at 25.7 µM] (inactive)
16,COC(=O)C[C@@H]1C(C(=O)O)=CO[C@@H](O[C@@H]2O[C@H](CO)[C@@H](O)[C@H](O)[C@H]2O)/C1=C\COC(=O)/C=C/c1ccc(O)c(OC)c1,1.83% [at 25.7 µM] (inactive)
17,C=C1CC[C@@]2(OC1)O[C@H]1CC3C4CC=C5C[C@@H](O[C@@H]6O[C@@H](C)[C@H](O)[C@@H](O)[C@H]6O)C[C@@H](O[C@@H]6O[C@H](C)[C@H](O)[C@H](O)[C@H]6O[C@@H]6O[C@@H](C)[C@H](O)[C@@H](O)[C@H]6O)[C@]5(C)C4CC[C@]3(C)[C@H]1[C@@H]2C (some centres not stated),-0.58% [at 11.6 µM] (inactive)
18,CC(C)(CC(=O)N1CCCC1)NCC(=O)N1C[C@@H](F)C[C@H]1C#N,4.73% (inactive)
19,CC1C2=CC(=O)OC2(O)CC2C1C(OC(=O)c1ccccc1)C(OC(=O)c1ccccc1)C1(O)C2(C)CCC(O)C1(C)C(=O)O (configuration not stated),-20.7% [at 25.7 µM] (inactive)
20,CCC[C@H](N[C@@H](C)C(=O)N1[C@H](C(=O)O)C[C@@H]2CCCC[C@@H]21)C(=O)O,-6.74% (inactive)
21,CC(C)=CCc1c(O)cc2oc3cc(C)cc(O)c3c2c1C,-0.0302% (inactive)
22,Cc1cc(-n2c(=O)[nH]c(=O)n(C)c2=O)ccc1Oc1ccc(SC(F)(F)F)cc1,0% (inactive)
23,C/C=C(/C)C(=O)OC1C2OC2C2(CO2)C2C3OC(=O)C(C)C3CCC12C (configuration not stated),-21.7% (inactive)
24,CC1=C2CC(=O)C(C)CC/C=C(\C)CC2OC1=O (configuration not stated),3.57% (inactive)
25,CC(=O)O[C@H]1C[C@@H](O)C(C)(C)C2C[C@@H](OC(C)=O)[C@@]3(C)C4=CCC(C(CO)CC(O)C5OC5(C)C)[C@]4(C)CCC3[C@]21C (some centres not stated),2.26% [at 25.7 µM] (inactive)
26,C[C@@H]1O[C@@H](O[C@H]2[C@H](O[C@H]3[C@H](O[C@H]4CC[C@@]5(C)C(CC[C@]6(C)C5CC=C5[C@@H]7CC(C)(C)C[C@@H](O)[C@]7(C)CC[C@]56C)[C@@]4(C)CO)O[C@H](C(=O)O)[C@@H](O)[C@@H]3O)O[C@H](C(=O)O)[C@H](O)[C@@H]2O)[C@H](O)[C@H](O)[C@H]1O (some centres not stated),0% [at 11.6 µM] (inactive)
27,Fc1ccccc1-c1nc2ccn(Cc3ccc(-c4ccc(C(F)(F)F)cc4C(F)(F)F)nn3)cc-2n1,2.33% (inactive)

# Reference: PubChem BioAssay (NCATS)
